Laboratory results as given in PubChem BioAssay AID504882 (Broad Institute, 2011).
The campaign covered roughly 1,200 compounds. About 290 (24%) were called active. Not shown: some 9% with an inconclusive outcome. How the calls were made is not given here. These entries were drawn from the full list. Results with a measured potency or affinity are listed apart.

Assay: cytotoxicity in EBV lymphoblastoid cells, dose response, cytotoxicity control, cell-based, plate reader, cherry-picks, set 2 (AID 504882)
Details: EBV lymphoblastoid cells (LCL) viability; series mostly up to 19.5 µM

Compound	outcome
CC(C)(C)c1ccc(C(=O)Nc2nnc(SCC(=O)NCC3CCCO3)s2)cc1 (stereo unspecified)	inactive
Cc1cc(NC(=O)CSc2ccnc(=O)[nH]2)no1	inactive
CC(C)Cc1ccc([C@H](C)C(=O)O)cc1	inactive
CS(=O)(=O)N(CC(=O)Nc1ccc(F)cc1F)C1CCCCC1	inactive
O=C1CCC(C(=O)N2CCCCCC2)CN1CCc1ccc(Cl)cc1 (stereo unspecified)	inactive
S=C1SCN(Cc2ccccc2)CN1Cc1ccco1	inactive
O=C1/C(=C/c2cccnc2)SC(=S)N1Cc1ccco1	inactive
CC(C)NC(=O)N(C)C[C@H]1Oc2c(NC(=O)Nc3ccc4c(c3)OCO4)cccc2C(=O)N([C@H](C)CO)C[C@@H]1C	inactive
O=C1CCCN2N=C(SCC(=O)Nc3ccc(Br)cc3)SC2=N1	inactive
COc1ccc(S(=O)(=O)NCCc2csc(-c3cccnc3)n2)cc1	inactive
CC1Cc2ccccc2N1c1ncnc(N)c1[N+](=O)[O-] (stereo unspecified)	inactive
CC(=O)Nc1ccc(NC(=O)C(c2ccccc2)c2ccccc2)cc1	inactive
O=C(Cc1ccc(Cl)cc1)NCC(=O)N1CCCCC1	inactive
CCOC(=O)c1cn2nc(N3CCCC3)ccc2n1	inactive
COc1cc2cc(C(=O)Nc3ccc4c(c3)OCCO4)[nH]c2cc1OC	inactive
COc1cc(/C=N/NC(=O)c2cc(C34CC5CC(CC(C5)C3)C4)[nH]n2)ccc1O	inactive
O=C(Nc1cc(S(=O)(=O)N2CCOCC2)ccc1Cl)c1ccncc1	inactive
COC(=O)[C@H](C)[C@H]1C[C@]1(C)[C@H](NC(=O)OCc1ccccc1)c1ccccc1	inactive
COc1ccccc1N1CCN(CCCNC(=O)C2CCCN(c3ncnc4c3nc3n4CCCCC3)C2)CC1 (stereo unspecified)	inactive
Cc1ccsc1/C=N/NC(=O)c1ccc2c(c1)OCCO2	inactive
CCOC(=O)c1sc(NC(=O)CNCc2ccccn2)c(C(=O)OCC)c1C	inactive
CC(=O)c1c(C)[nH]c(C(=O)Nc2ccc(C)cn2)c1C	inactive

Compound	outcome
Cc1cccn2c(=O)c(C=NCCO)c(NCc3ccco3)nc12	inactive
Clc1ccccc1C1=Nn2c(nnc2-c2ccncc2)SC1	inactive
Cc1ccc(C(=O)Nc2cccc(C(F)(F)F)c2)cc1Nc1ncnc2nc[nH]c12	inactive
c1cncc(CNc2ncnc3ccc(-c4ccoc4)cc23)c1	inactive
Cc1sc2ncn(CC(=O)N3CCC(C(N)=O)CC3)c(=O)c2c1S(=O)(=O)N1CCOCC1	inactive
Cc1ccc(N2CCN(C3=NC(=O)/C(=C\c4cn[nH]c4-c4ccccc4)S3)CC2)cc1	inactive
CC1CCN(C(=O)/C(=C\c2cccs2)NC(=O)c2ccccc2)CC1	inactive
C=CCN(c1ccc(C(=O)Nc2ccc3c(c2)n(C)c(=O)n3C)cc1)S(C)(=O)=O	inactive
COC(=O)c1cccc(COC(=O)c2ccccc2NC(=O)c2ccco2)c1	inactive
C[C@]12CC[C@@H]3c4ccc(OS(=O)(=O)O)cc4CC[C@H]3[C@@H]1CCC2=O	inactive
COc1ccccc1C(=O)NC(=O)CSc1nnc(N)s1	inactive
c1csc(CNc2ncnc3ccc(-c4ccoc4)cc23)c1	inactive
COc1ccc(C(=O)CSc2nnc(Cc3ccccc3)o2)cc1	inactive
CC[C@H]1OC(=O)[C@H](C)[C@@H](O[C@H]2C[C@@](C)(OC)[C@@H](O)[C@H](C)O2)[C@H](C)[C@@H](O[C@@H]2O[C@H](C)C[C@H](N(C)C)[C@H]2O)[C@](C)(O)C[C@@H](C)C(=NOCOCCOC)[C@H](C)[C@@H](O)[C@]1(C)O	inactive
N=C1S/C(=C\c2ccccc2)C(=O)N1c1ccc(F)cc1	inactive
CCC(=O)OC1c2ccccc2C(=O)N1Cc1ccccc1 (stereo unspecified)	inactive
CNc1ccc(Br)cc(C(=O)/C=C/c2cc(OC)ccc2OC)c1=O	inactive
CC(=O)/C=C/c1ccccc1O	inactive
CNc1ccc(Br)cc(C(=O)/C=C/c2cccc(OC)c2)c1=O	inactive
COC(=O)C1=C(C)N(CCCC(=O)O)C(=O)NC1c1cccc(Cl)c1Cl (stereo unspecified)	inactive
O=C(CSc1nnc(NC(=O)c2ccc3c(c2)OCO3)s1)NCc1ccco1	inactive
CCOc1ccc(C(=O)Nc2nnc(SCC(=O)NCC3CCCO3)s2)cc1 (stereo unspecified)	inactive

Compound	outcome
COc1ccc(C(=O)OCC(=O)c2c[nH]c3ccccc23)cc1OC	inactive
O=C1NC(=O)/C(=C\c2ccc(OCc3cccc(C(=O)O)c3)c(Cl)c2)N1	inactive
O=C(CN(Cc1cccs1)C(=O)CNS(=O)(=O)c1ccccc1)NCc1ccco1	inactive
Cc1ccc(S(=O)(=O)N2CCN(C(=O)CSc3nnnn3C)C2)cc1	inactive
O=C(O)/C=C/c1ccc(Cn2ccnc2)cc1	inactive
Cc1ccccc1NC(=O)CN1C(=O)S/C(=C\c2cccn2-c2cccc(C(=O)O)c2)C1=O	inactive
CC(C)[C@H](N[C@@H](C)c1ccccc1)c1c(O)ccc2ccccc12	inactive
O=C(C1CC1)N1N=C(c2ccc(Br)cc2)CC1(O)C(F)(F)F (stereo unspecified)	inactive
CN1CCN(CCOc2ccc(Cc3ccccc3)cc2)CC1	inactive
CN(C)S(=O)(=O)c1ccc(Cl)c(C(=O)NCCNC(=O)c2cc(S(=O)(=O)N(C)C)ccc2Cl)c1	inactive
CCCc1cc(=O)c2c(O)ccc(OC)c2o1	inactive
O=c1cc(C2CCCCC2)[nH]c(=O)[nH]1	inactive
CC(=O)OCC(=O)[C@@]1(O)CC[C@H]2[C@@H]3CCC4=CC(=O)CC[C@]4(C)[C@H]3[C@@H](O)C[C@@]21C	inactive
O=C(/C=C/Nc1cccc(C(F)(F)F)c1)C(F)(F)F	inactive
O=C(CN1CCN(S(=O)(=O)c2ccc(F)cc2)CC1)Nc1cccc(C(F)(F)F)c1	inactive
O=C(c1ccco1)N1CCN(S(=O)(=O)/C=C/c2ccccc2)CC1	inactive
O=C(Nc1ncccc1O)c1ccc(S(=O)(=O)NCc2ccco2)cc1	inactive
CCOC(=O)C1=C(C)N(C)C(=O)NC1c1ccccc1OC (stereo unspecified)	inactive
Cc1cc(=S)[nH]c2ccccc12	inactive
CC(=O)Oc1ccc(C(=O)Nc2cccnc2)cc1	inactive
CC(C)CCNC(=O)C1CCN(S(=O)(=O)c2ccc3c(c2)CC(C)N3C(=O)C2CC2)CC1 (stereo unspecified)	inactive
Cc1ccc2c(c1)N(CC(=O)N1CCCC1)C(=O)c1cccnc1O2	inactive
